Five compounds from PubChem BioAssay can be followed below.

Active and inactive are the calls of the source.

Assay [1] relates to Plasmodium falciparum Sir2 (PF13_0152, Sir2A). The assay is described as follows: Plasmodium falciparum Sir2A binding compounds – biochemical, small-molecule microarray, 635 nm fluorescence, primary screen (AID 1098).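 Further: score merges spot fluorescence intensity with its signal-to-noise ratio.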 The following applies: fluorescence 635 nm, higher = more signal.
Assay [2] in a line: probe aDKK1 binding to arrayed compounds – biochemical, biotinylated probe, 635/667 nm fluorescence, primary screen (AID 1099).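 Further: score merges 667nm spot fluorescence with signal to noise across triplicate slides.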 The note with it: small-molecule microarray, higher = more signal.
Assay [3] in a line: probe aCHRDL2 binding to arrayed compounds – biochemical, biotinylated probe, 635/667 nm fluorescence, primary screen (AID 1100). The following applies: small-molecule microarray, higher = more signal.
A short description of assay [4]: change in splice reporter luminescence, either direction, cell-based, HEK293, spliceosome inhibition project, primary screen (AID 1101).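 Further: HEK293 cells carrying a splicing-competent luciferase reporter gene; test concentration not given here.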 The note with it: HEK293 splicing luciferase reporter, 24 h, higher = more signal, called active from +8 up or from −8 down. (Reporter assays use an easily measured gene product as a stand-in for the process of interest.)
The target in assay [5] is Fibroblast growth factor 10 (Homo sapiens) (UniProt O15520). The assay is described as follows: compounds binding fibroblast growth factor 10 – biochemical, small-molecule microarray, 635 nm fluorescence, primary screen (AID 1102). The following applies: FGF10 binding, fluorescence 635 nm, higher = more signal.
Chain of Fibroblast growth factor 10 (Homo sapiens) (O15520 whole entry, looked up): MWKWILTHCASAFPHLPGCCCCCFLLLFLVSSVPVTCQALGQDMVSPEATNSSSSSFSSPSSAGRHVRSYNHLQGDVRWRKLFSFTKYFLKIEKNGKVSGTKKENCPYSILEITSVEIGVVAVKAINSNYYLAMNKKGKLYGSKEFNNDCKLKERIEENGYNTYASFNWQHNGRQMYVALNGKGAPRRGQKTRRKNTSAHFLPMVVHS
In assay [6] the test system is glycogen synthase kinase-3 (GSK3A per assay name; protocol says GSK3B). Description: compounds binding glycogen synthase kinase-3 – biochemical, small-molecule microarray, 635 nm fluorescence, GSK3A, primary screen (AID 1103). Further: the record names both GSK3A and GSK3B. The following applies: fluorescence 635 nm, higher = more signal.
Assay [7] concerns the target Epidermal growth factor receptor (Homo sapiens) (UniProt P00533). Description: compounds binding epidermal growth factor receptor – biochemical, small-molecule microarray, 635 nm fluorescence, primary screen (AID 1104).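 Further: score merges 667 nm emission intensity with spot signal to noise over triplicate slides.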 The following applies: EGFR binding, higher = more signal.
The target of assay [8] is Follistatin-related protein 3 (Homo sapiens) (UniProt O95633). The assay is described as follows: compounds binding follistatin-related protein 3 – biochemical, small-molecule microarray, 635 nm fluorescence, primary screen (AID 1105).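 Further: score merges emission near 667 nm and signal to noise per printed spot across three slides.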 The following applies: FSTL3 binding, higher = more signal.
Chain of Follistatin-related protein 3 (Homo sapiens) (O95633 whole entry, looked up): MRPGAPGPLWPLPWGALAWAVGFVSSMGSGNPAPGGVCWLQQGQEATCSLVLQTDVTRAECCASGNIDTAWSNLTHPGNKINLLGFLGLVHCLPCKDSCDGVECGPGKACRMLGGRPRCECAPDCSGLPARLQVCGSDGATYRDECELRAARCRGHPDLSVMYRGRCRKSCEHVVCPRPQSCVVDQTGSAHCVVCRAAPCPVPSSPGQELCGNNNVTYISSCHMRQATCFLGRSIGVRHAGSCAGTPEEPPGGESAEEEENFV
In assay [9] the target is Dickkopf-related protein 1 (Homo sapiens) (UniProt O94907). Description: small molecules binding DKK1 protein – biochemical, small-molecule microarray, 635 nm fluorescence scan, primary screen (AID 1106).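 Further: score merges emission near 667 nm with signal to noise over three replicate slides.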 The note with it: higher = more signal.
Chain of Dickkopf-related protein 1 (Homo sapiens) (O94907 whole entry, looked up): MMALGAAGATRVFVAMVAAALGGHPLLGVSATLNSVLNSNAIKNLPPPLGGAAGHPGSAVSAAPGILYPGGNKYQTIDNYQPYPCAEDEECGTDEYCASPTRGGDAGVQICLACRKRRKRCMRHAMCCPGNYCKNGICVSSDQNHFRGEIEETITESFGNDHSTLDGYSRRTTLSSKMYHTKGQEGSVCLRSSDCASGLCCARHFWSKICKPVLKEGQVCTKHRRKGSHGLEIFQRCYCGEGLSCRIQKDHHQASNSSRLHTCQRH
Assay [10] concerns Inhibin beta A chain (activin A). Description: small molecules binding activin A – biochemical, small-molecule microarray, 635 nm fluorescence scan, primary screen (AID 1107).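 Further: mouse activin A protein probed at 4.33 µg/mL on printed slides; score merges bound-protein fluorescence near 667 nm with spot signal-to-noise.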 The following applies: INHBA, higher = more signal.
Assay [11] concerns Human papillomavirus type 1a protein E7 (residues 44-93). Description: small molecules binding HPV E7 44-93 – biochemical, small-molecule microarray, residues 44-93, 635 nm fluorescence, primary screen (AID 1108).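 Further: E7 fragment applied at 1 µg/mL in TBST for 1 h at 4 C; score combines spot fluorescence with its signal to noise ratio.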 The note with it: fluorescence 635 nm, higher = more signal.
A short description of assay [12]: hepatitis C replication reporter changes, two-sided – Huh7 cells, luciferase reporter, HCV replication inhibitor project, primary screen (AID 1109).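 Further: huh7 hepatoma cells harbouring a luciferase neomycin HCV replicon reporter; luciferase luminescence as measure of HCV replicon replication; test concentration not given here.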 The following applies: Huh7 HCV replicon luciferase reporter, 48 h; higher = more signal.
For assay [13], the target named is Left-right determination factor 2 (Homo sapiens) (UniProt O00292). The assay is described as follows: small molecules binding LEFTY2 protein – biochemical, small-molecule microarray, 635 nm fluorescence scan, primary screen (AID 1110). The following applies: higher = more signal.
Chain of Left-right determination factor 2 (Homo sapiens) (O00292 whole entry, looked up): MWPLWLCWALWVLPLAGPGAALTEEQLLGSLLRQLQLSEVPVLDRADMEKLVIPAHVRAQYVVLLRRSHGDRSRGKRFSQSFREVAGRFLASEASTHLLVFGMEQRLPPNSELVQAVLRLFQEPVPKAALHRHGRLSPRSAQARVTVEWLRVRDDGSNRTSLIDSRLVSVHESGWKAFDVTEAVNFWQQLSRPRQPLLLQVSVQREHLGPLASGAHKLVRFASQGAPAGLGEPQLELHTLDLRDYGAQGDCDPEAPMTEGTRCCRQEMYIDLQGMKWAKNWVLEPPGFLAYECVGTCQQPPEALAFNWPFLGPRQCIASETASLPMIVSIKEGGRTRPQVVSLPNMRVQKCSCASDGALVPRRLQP
In assay [14] the target is Calmodulin-1 (Homo sapiens) (UniProt P0DP23). The assay is described as follows: small molecules binding calmodulin-1 with EGTA – biochemical, small-molecule microarray, Cy5-labelled CALM1, profiling panel (AID 1111).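 Further: labelled calmodulin applied in Tris saline Tween buffer holding calcium plus EGTA and DTT.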 The following applies: Cy5-CALM1 binding fluorescence, higher = more signal.
Assay [15] shares this target. Description: small molecules binding Ca-loaded calmodulin-1 – biochemical, small-molecule microarray, Cy5-labelled CALM1, plus calcium, artefact control for SMM control-protein annotation, profiling panel (AID 1112).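 Further: score merges spot fluorescence with signal to noise from triplicate slides.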 The note with it: Cy5-CALM1 binding fluorescence, higher = more signal.
Assay [16] in a line: probe aWnt5a binding to arrayed compounds – biochemical, biotinylated probe, 635/667 nm fluorescence, primary screen (AID 1113).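 Further: score merges 667 nm fluorescence intensity with signal-to-noise per printed feature.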 The following applies: small-molecule microarray, higher = more signal.
Assay [17] can be described thus: probe aShh binding to arrayed compounds – biochemical, biotinylated probe, 635/667 nm fluorescence, primary screen (AID 1114).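 Further: probe is biotin-labelled aShh protein from a stem cell growth factor screen; measures binding of labelled protein to compounds printed on the slide; score merges feature fluorescence at 667 nm with signal-to-noise.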 The note with it: small-molecule microarray, higher = more signal.
The nature of assay [18]: probe aNog binding to arrayed compounds – biochemical, biotinylated probe, 635/667 nm fluorescence, primary screen (AID 1115).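 Further: probe is biotinylated aNog protein used at 0.15 µg/mL for 1 h at 4 C; z-score combines 667 nm fluorescence of each spot with its signal to noise.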 The note with it: small-molecule microarray, higher = more signal.
The target in assay [19] is Torsin-1A-interacting protein 1 (Homo sapiens) (UniProt Q5JTV8). Description: compound microarray binding of lysate hLAP1 – cell lysate, small-molecule microarray, COS7 lysate, 635/667 nm fluorescence, primary screen (AID 1116). The note with it: 635 nm fluorescence, higher = more signal.
Chain of Torsin-1A-interacting protein 1 (Homo sapiens) (Q5JTV8 whole entry, looked up): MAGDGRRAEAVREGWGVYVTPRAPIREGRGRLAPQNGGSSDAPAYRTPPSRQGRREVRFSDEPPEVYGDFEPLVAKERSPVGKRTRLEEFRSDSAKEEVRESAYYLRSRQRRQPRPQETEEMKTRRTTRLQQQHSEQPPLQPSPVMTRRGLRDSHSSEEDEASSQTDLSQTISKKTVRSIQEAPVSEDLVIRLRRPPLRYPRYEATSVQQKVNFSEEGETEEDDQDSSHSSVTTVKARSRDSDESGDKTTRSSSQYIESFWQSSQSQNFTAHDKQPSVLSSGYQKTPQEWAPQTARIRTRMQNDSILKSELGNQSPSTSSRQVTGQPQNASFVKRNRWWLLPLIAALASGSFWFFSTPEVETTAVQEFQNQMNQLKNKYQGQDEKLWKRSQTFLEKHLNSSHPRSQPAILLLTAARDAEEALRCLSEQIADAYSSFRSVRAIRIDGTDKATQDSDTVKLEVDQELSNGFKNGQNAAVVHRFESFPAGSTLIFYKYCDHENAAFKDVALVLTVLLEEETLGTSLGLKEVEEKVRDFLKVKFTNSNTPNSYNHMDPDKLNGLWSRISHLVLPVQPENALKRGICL
Assay [20] concerns the target Alpha-bungarotoxin (Bungarus multicinctus) (UniProt P60615). Description: compounds binding labelled alpha-BTX control protein – biochemical, small-molecule microarray, Alexa647 label, 635/667 nm fluorescence, artefact control for SMM control protein annotation, profiling panel (AID 1117). The following applies: alpha-BTX-A647 binding fluorescence, higher = more signal.

Chain of Alpha-bungarotoxin (Bungarus multicinctus) (P60615 whole entry, looked up): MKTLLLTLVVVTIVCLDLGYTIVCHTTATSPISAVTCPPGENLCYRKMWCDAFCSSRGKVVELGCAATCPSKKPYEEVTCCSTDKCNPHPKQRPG
Chain of Epidermal growth factor receptor (Homo sapiens) (P00533 whole entry, looked up): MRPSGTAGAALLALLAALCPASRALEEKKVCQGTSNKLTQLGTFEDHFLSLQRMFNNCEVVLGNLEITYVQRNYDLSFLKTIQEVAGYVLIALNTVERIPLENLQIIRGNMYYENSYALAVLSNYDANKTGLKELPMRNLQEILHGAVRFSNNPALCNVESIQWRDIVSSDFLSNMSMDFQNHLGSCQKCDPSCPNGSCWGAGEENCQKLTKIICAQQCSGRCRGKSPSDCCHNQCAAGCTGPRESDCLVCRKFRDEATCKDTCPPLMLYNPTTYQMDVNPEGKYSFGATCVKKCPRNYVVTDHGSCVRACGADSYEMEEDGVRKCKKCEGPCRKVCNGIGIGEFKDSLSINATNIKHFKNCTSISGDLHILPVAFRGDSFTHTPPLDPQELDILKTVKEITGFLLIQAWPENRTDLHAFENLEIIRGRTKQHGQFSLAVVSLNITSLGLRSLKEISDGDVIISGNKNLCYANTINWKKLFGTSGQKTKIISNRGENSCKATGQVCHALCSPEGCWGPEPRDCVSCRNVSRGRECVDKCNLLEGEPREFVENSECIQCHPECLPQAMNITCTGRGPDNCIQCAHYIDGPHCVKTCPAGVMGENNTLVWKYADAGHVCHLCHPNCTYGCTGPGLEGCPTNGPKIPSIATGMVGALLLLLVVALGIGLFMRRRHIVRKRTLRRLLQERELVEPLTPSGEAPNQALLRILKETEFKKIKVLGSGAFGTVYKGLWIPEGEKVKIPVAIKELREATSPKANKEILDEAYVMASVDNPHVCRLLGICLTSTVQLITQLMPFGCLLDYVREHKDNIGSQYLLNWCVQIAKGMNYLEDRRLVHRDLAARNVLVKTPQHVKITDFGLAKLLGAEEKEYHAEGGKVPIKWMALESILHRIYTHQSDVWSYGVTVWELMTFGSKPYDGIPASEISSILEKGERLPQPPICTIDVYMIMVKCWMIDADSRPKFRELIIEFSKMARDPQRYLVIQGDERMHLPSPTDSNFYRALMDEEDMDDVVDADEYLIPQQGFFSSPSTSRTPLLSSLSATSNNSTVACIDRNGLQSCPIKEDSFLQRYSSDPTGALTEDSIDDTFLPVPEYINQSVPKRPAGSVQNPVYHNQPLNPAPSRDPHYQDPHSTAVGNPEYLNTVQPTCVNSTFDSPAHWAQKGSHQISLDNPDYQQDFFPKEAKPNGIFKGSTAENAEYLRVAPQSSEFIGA

Take `CN1C(=O)C2C=CC(C(O)C3CCCCC3)N(Nc3ccc([N+](=O)[O-])cc3[N+](=O)[O-])C2C1=O` (stereo not given): the composite z-score in assay [1] turned out to be 0.912; in assay [2] it was 0.778; in assay [3], 0.906; in [5], 0.911; in assay [6] it was 0.323; in assay [7], 0.374. For the same compound, the composite z-score was 1.29 in assay [8]; -0.33 in assay [9]; 0.738 in [10]; 1.28 in assay [11]; 0.0511 in assay [13]; 1.42 in [14]. For the same compound, the composite z-score in [15] is 0.377; in [16] it was -0.0472; in assay [17] it was 0.13; in assay [18] it was 1.59; in assay [19] it was 1.28; in [20], 1.34. Besides, the z-score in assay [4] was 1.84 (inactive); in [12], -0.613.
Consider `CCOC(=O)C[C@H]1[C@H](OC(=O)c2ccc(C(=O)c3ccccc3)cc2)[C@@H](NC(=O)c2ccc(-c3ccccc3)cc2)c2cc(OCCCO)ccc2N1C(=O)c1ccccc1`, for which the composite z-score in assay [1] is 0.82; in assay [2], -0.222; in [3], -0.387; in assay [5], 0.994; in assay [6], 0.477; in assay [7] it was 0.515. Also, the composite z-score in assay [8] is 0.723; in assay [9] it was 0.321; in assay [10], -0.144; in [11], 1.3; in assay [13] it was 0.342; in [14], 0.228. Besides, the composite z-score is -0.119 in assay [15]; 0.193 in assay [16]; -0.0709 in [17]; -0.632 in assay [18]; 0.191 in assay [19]; 0.706 in assay [20]. For the same compound, the z-score was 0.475 (inactive) in assay [4] and -1.1 in [12].
Consider `CC(=O)N1Cc2ccccc2C[C@@]2(COC(c3ccc(OCCCO)cc3)=N2)C1=O`, for which the composite z-score in assay [1] is 1.32; in assay [2], 1.18; in assay [3], 1.31; in assay [5], 0.649; in assay [6], 1.32; in [7], 0.455. For the same compound, the composite z-score was 1.13 in assay [8]; 0.438 in [9]; 1.09 in assay [10]; 0.612 in [11]; 0.827 in assay [13]; 1.79 in [14]. Further, the composite z-score amounted to 0.845 in [15]; 0.0587 in assay [16]; 0.412 in assay [17]; 0.114 in assay [18]; 1.7 in [19]; 1.88 in [20]. Also, the figures for the z-score in assay [4] and in [12] were -1.66 (inactive) and -1.62, respectively.
For the compound `COC(=O)[C@@]1(Cc2ccccc2)[C@H]2c3cc(C(=O)N4CCCC4)n(CC4CC4)c3C[C@H]2CN1C(=O)c1ccccc1`, the composite z-score in [1] turned out to be 1.23; in [2] it was 1.48; in assay [3] it was 1.16; in [5], 0.596; in [6], 1.29; in assay [7], 0.436. Besides, the composite z-score in assay [8] was 1.17; in assay [9], -0.23; in [10] it was 1.16; in assay [11], 1.39; in assay [13], 0.192; in assay [14] it was 1.13. The composite z-score is 0.697 in [15]; 0.647 in assay [16]; 0.834 in assay [17]; 2.57 in assay [18]; 0.079 in [19]; 0.615 in [20]. The figures for the z-score in [4] and in [12] were -2.08 (inactive) and -2.17, respectively.
For the compound `C=CCOC(=O)[C@@H]1[C@H]2C(=O)O[C@H](c3ccccc3)[C@H](c3ccccc3)N2[C@H](c2ccc(OCCOC(=O)[C@@H]3C[C@@H]4C(=O)N[C@@H](CCCCN(C)C)C(=O)N4[C@@H]3c3ccc(O)cc3)cc2)[C@@]12C(=O)Nc1ccc(I)cc12`, the composite z-score in [1] is 1.14; in assay [2], -0.0242; in assay [3] it was 0.0749; in [5], 0.767; in assay [6], 1.13; in assay [7], 1.01. The composite z-score worked out at 1.04 in assay [8]; 1.11 in [9]; 0.347 in assay [10]; 1.34 in [11]; 0.696 in assay [13]; 0.846 in assay [14]. Also, the composite z-score in [15] is -0.0759; in assay [16], -0.0927; in assay [17] it was 0.432; in assay [18], -0.12; in [19] it was 0.454; in assay [20], 0.78. Also, the z-score in [4] was -0.0143 (inactive); in assay [12] it was -2.84.
